# Inconclusive results are not listed. A number with no mark means an inactive call. Active and inactive are the calls of the source. Calls follow the shape of the dose curve; as a rule, active = well fitted cell-killing curve with a large enough effect in the repeat runs; inconclusive = weak or mixed curves, or effect the other way; inactive = flat fitted curve, though single readings scatter.
# Test: qHTS assay to identify small molecule agonists of the sonic hedgehog signaling (Shh) pathway - cell viability counter screen (AID 1259366); also: nearly all actives have a fitted effect of over 50% in size
# Settings: NIH/3T3 Gli1-Luc viability, CellTiter-Fluor, 24 h; series mostly up to 92.4 µM; viability change, negative = cytotoxic: at the top concentration
# From the text: National Center for Advancing Translational Sciences [NCATS]
# NIH Chemical Genomics Center [NCGC]
# U.S. Environmental Protection Agency [EPA]
# National Institutes of Environmental Health Sciences [NIEHS]
# National Toxicology Program [NTP]
# U.S. Food and Drug Administration [FDA]
# The sonic hedgehog (Shh) pathway is essential for normal embryonic development. Dysregulation of the Shh pathway can cause severe developmental defects in organs. Therefore chemicals that interfere with the pathway are potential developmental toxicants. A cell line designated 3T3Gli1-Luc (DMB/OARSA/CFSAN/FDA, Laurel, MD), a NIH/3T3 derived clone containing stably integrated Gli1-Luc reporter is used to detect chemical interference of the Shh pathway, by changes in the expression of the firefly Luc gene under the control of the Gli1 transcriptional response element. This cell line was used to screen Tox21 libraries for identifying and prioritizing the potential developmental toxicants that interfere Shh pathway. The cytotoxicity of the compounds was tested in parallel by measuring the cell viability using CellTiter-Fluor assay system (Promega, Madison, WI) in the same wells.
# Tox21 Assay Protocol Summary:
# 3T3 Gli1-Luc cells were dispensed at 2,000 per well in 5uL of culture medium into white solid bottom 1536-well plates (Greiner Bio-One, Monroe, NC) using a Multidrop Combi (Thermo Scientific, Waltham, MA) dispenser. The assay plates were incubated at 37 C and 5% CO2 for 4hr, and then 23nL of compounds dissolved in DMSO and positive control were transferred using a Pintool station (Wako, San Diego, CA). The assay plates were incubated at 37C and 5% CO2 for 24hr. For viability read, after 23hr of compound treatment, 1uL of CellTiter-Fluor reagent (Promega Corporation, Madison, WI) was added to each well of the assay plates using Flying Reagent Dispenser (FRD, Aurora Discovery, San Diego, CA) and incubated the assay plates at 37C for 1hr. The fluorescence signal was quantified using a ViewLux plate reader (Perkin Elmer, Shelton, CT).
# % is scaled to controls: 0 for no effect and ±100 for the full control effect; potency is read from the fitted curve at half-maximal effect.
SMILES,"viability change, negative = cytotoxic",Potency
Cc1cccc2sc3nncn3c12,1.87%,
C[C@@H](N)[C@@H](O)c1ccccc1,2.92% [at 42.5 µM],
ClCCCCl,-3.89%,
CCCCCCCCBr,1.05%,
ClCOCCl,-2.41%,
CC(=O)OCC1=C(C(=O)O)N2C(=O)[C@@H](N)[C@H]2SC1,1.92% [at 19 µM],
O=C(O)C(Cl)Br (stereo not given),5.93%,
O=C/C=C/c1ccco1,3.98%,
CCC1(CC)C(=O)C=CNC1=O,13.1% [at 42.5 µM],
O=C1CCCCC1Cl (stereo not given),2.09%,
Clc1ccc(C(Cl)(Cl)Cl)cn1,3.13%,
CCCCS(=O)(=O)Cl,6.91%,
BrCC1CO1 (stereo not given),-2.06%,
CC1N=C(N)OC1c1ccccc1 (stereo not given),-14.5%,
O=C(O)c1c(Cl)ccc2cc(Cl)cnc12,0.533%,
CCNP(=S)(OC)O/C(C)=C/C(=O)OC(C)C (stereo not given),3.13%,
CCOC(=O)COc1ccc(Cl)cc1Cl,2.35%,
Nc1c(Cl)c(F)nc(OCC(=O)O)c1Cl,1.95%,
CCOC(=O)N(C)N=O,4.54%,
C/C=C/CC#N,1.32%,

SMILES,"viability change, negative = cytotoxic",Potency
CC(=O)CN(CC(C)=O)N=O,2.81%,
CC(C)C(C)(N)C#N (stereo not given),-0.0154%,
O=C(Cl)CCl,-5.08%,
CC(C)(C)NC[C@H](O)c1ccc(O)cc1Cl,3.19% [at 42.5 µM],
Clc1nc(Cl)nc(Nc2ccccc2Cl)n1,3.82%,
C(COCC1CO1)OCC1CO1 (stereo not given),7.43%,
CCOC(=O)CCl,1.91%,
CCCOC(=O)Cc1ccc(OCC(=O)N(CC)CC)c(OC)c1,2.65% [at 42.5 µM],
COP(=O)(OC)O/C(C)=C/C(=O)N(C)C,2.86%,
CCCC[N+](=O)[O-],3.38%,
N#CN,-9.97% [at 240 µM],
O=C(Cl)c1ccccc1,6.66%,
CCCCCCC(=O)CCCCCC/C=C/C[C@@H](O)[C@H](O)[C@@](N)(CO)C(=O)O,4.09% [at 19 µM],
CCCOC(=O)c1cncn1C(C)c1ccccc1 (stereo not given),0.0721% [at 42.5 µM],
C[C@H]1CCCC(=O)CCC/C=C/c2cc(O)cc(O)c2C(=O)O1,,20.9 µM (active)
C=C1CC[C@@]2(O)[C@H]3Cc4ccc(O)c5c4[C@@]2(CCN3CC2CC2)[C@H]1O5,-5.53% [at 42.5 µM],
NNCc1ccccc1,-9.09%,
CCC1(c2cccc(O)c2)CCCCN(C)C1 (stereo not given),-21.4% [at 42.5 µM],
CC(Cl)(Cl)Cl,-2.89%,
Cc1cc(OC(=O)N(C)C)nn1C(=O)N(C)C,-1.02%,

# Source: PubChem BioAssay (Tox21)
